# In article PMC7862700, “An all-to-all approach to the identification of sequence-specific readers for epigenetic DNA modifications on cytosine”:
# Tests used:
# Assay in all cases: DAPPL (digital affinity profiling via proximity ligation, sequencing); 10 mM Tris-HCl pH 7.5, 50 mM NaCl, 1 mM DTT, 4% glycerol, room temperature, 30 min; GST-TFs on glutathione beads, 16-mer random dsDNA library, 0.1% formaldehyde crosslink after washing; high values mean tight binding
# FLI1 = target: T1, FLI1 (Homo sapiens, UniProt Q01543 1-452); settings: protein: recombinant; tags: N-terminal GST; dsDNA, one strand shown
# T1 sequence: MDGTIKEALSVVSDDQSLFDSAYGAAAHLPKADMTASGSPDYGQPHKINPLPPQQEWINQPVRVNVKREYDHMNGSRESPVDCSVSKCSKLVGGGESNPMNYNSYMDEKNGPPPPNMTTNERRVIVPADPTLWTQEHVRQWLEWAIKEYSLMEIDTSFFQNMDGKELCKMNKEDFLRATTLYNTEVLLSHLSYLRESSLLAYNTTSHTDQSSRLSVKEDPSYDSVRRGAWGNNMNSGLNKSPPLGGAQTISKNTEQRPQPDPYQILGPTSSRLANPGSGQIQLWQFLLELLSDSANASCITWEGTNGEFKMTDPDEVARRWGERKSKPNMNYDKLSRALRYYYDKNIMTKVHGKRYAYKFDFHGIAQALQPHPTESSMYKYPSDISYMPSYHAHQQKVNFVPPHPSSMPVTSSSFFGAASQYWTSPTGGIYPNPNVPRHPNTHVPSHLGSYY
# Outline: (§1)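 GST fusions of human transcription factors were expressed in yeast and captured with glutathione beads. Once given DNA barcodes and pooled alongside a tag-only sample, they were incubated for 30 min at room temperature with 200 nmole of a random double-stranded 16-mer DNA library in Tris/NaCl/DTT/glycerol buffer, then washed, crosslinked (0.1% formaldehyde), proximity-ligated, PCR-amplified and sequenced on an Illumina NextSeq500. The binding signal of each hexamer is its read frequency for a factor divided by its frequency for the tag-only sample.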
# ELK1 = target: T2, ELK1 (Homo sapiens, UniProt P19419 1-428); settings: protein: recombinant; tags: N-terminal GST; dsDNA, one strand shown
# T2 sequence: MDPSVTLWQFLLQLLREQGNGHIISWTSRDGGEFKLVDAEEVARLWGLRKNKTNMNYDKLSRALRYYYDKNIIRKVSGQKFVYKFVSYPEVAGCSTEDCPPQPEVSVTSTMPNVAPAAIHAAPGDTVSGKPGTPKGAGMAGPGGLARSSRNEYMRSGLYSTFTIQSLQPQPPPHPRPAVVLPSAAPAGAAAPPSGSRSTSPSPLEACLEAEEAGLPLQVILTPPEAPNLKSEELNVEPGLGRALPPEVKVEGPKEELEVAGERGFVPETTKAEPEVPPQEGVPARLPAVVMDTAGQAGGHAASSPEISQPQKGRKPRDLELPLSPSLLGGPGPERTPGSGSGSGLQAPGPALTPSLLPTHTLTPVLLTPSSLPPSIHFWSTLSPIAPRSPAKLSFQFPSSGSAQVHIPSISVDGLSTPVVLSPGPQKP
# Outline: as §1
# GABPA = target: T3, GABPA (Homo sapiens, UniProt Q06546 1-454); settings: protein: recombinant; tags: N-terminal GST; dsDNA, one strand shown
# T3 sequence: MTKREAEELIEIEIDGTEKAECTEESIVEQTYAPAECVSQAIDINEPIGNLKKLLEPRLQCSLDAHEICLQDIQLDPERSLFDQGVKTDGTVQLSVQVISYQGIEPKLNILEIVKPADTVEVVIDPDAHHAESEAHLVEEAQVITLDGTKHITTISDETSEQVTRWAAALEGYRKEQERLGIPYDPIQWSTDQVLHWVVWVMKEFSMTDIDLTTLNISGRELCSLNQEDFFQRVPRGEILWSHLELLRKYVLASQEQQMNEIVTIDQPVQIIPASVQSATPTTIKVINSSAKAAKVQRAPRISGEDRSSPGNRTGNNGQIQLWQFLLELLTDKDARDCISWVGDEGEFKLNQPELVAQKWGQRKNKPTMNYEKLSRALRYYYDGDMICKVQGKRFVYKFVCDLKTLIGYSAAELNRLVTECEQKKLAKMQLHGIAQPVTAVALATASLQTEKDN
# Outline: as §1
# ERG = target: T4, ERG (Homo sapiens, UniProt P11308 1-479); settings: protein: recombinant; tags: N-terminal GST; dsDNA, one strand shown
# T4 sequence: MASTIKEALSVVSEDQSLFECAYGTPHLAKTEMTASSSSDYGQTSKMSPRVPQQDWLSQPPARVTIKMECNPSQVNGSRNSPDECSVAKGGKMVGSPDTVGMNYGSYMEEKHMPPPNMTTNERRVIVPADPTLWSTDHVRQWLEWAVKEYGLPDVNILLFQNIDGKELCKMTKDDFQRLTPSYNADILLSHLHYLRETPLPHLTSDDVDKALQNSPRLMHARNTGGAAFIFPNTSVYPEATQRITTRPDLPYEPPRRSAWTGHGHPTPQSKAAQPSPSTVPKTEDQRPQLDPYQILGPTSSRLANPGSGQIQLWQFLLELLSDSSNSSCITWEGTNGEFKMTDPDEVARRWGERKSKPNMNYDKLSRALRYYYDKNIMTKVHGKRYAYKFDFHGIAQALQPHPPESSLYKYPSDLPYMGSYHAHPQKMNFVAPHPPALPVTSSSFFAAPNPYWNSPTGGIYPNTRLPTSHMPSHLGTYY
# Outline: as §1
# ELF1 = ELF1 (Homo sapiens, UniProt P32519 1-619); settings: protein: recombinant; tags: N-terminal GST; dsDNA, one strand shown
# Outline: as §1
# EHF = target: T5, EHF (Homo sapiens, UniProt Q9NZC4 1-300); settings: protein: recombinant; tags: N-terminal GST; dsDNA, one strand shown
# T5 sequence: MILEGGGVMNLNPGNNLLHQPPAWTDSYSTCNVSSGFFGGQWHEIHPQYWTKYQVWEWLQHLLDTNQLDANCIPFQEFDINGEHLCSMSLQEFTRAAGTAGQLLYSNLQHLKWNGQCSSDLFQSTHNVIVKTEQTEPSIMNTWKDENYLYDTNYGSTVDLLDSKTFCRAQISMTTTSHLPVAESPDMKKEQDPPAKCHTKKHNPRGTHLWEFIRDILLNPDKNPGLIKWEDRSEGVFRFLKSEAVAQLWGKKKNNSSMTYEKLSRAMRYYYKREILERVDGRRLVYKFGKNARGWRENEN
# Outline: as §1
# SPI1 = SPI1 (Homo sapiens, UniProt P17947 1-270); settings: protein: recombinant; tags: N-terminal GST; dsDNA, one strand shown
# Outline: as §1
# SPIB = SPIB (Homo sapiens, UniProt Q01892 1-262); settings: protein: recombinant; tags: N-terminal GST; dsDNA, one strand shown
# Outline: as §1
# ELK3 = target: T6, ELK3 (Homo sapiens, UniProt P41970 1-407); settings: protein: recombinant; tags: N-terminal GST; dsDNA, one strand shown
# T6 sequence: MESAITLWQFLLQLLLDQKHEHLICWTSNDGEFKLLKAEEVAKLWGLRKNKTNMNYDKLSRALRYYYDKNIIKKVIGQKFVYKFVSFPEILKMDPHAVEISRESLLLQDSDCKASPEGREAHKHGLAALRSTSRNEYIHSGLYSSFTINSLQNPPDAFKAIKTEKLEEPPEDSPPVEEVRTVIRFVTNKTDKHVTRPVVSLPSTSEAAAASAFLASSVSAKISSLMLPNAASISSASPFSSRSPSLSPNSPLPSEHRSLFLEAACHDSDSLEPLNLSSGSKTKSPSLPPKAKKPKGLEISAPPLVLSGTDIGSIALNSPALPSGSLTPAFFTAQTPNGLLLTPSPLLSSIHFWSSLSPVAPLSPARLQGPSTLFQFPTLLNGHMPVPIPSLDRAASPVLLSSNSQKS
# Outline: as §1
# FEV = target: T7, FEV (Homo sapiens, UniProt Q99581 1-238); settings: protein: recombinant; tags: N-terminal GST; dsDNA, one strand shown
# T7 sequence: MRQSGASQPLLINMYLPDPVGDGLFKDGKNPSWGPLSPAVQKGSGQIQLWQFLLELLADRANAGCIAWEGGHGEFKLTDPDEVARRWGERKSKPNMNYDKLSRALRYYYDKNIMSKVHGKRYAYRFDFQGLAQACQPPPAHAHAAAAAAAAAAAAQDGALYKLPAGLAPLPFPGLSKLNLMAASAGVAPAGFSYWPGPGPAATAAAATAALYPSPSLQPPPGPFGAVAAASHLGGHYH
# Outline: as §1
# ETV5 = ETV5 (Homo sapiens, UniProt P41161 1-510); settings: protein: recombinant; tags: N-terminal GST; dsDNA, one strand shown
# Outline: as §1
# HSF1 = HSF1 (Homo sapiens, UniProt Q00613 1-529); settings: protein: recombinant; tags: N-terminal GST; chain copies: 3; dsDNA, one strand shown
# Outline: as §1
# SPIC = target: T8, SPIC (Homo sapiens, UniProt Q8N5J4 1-248); settings: protein: recombinant; tags: N-terminal GST; dsDNA, one strand shown
# T8 sequence: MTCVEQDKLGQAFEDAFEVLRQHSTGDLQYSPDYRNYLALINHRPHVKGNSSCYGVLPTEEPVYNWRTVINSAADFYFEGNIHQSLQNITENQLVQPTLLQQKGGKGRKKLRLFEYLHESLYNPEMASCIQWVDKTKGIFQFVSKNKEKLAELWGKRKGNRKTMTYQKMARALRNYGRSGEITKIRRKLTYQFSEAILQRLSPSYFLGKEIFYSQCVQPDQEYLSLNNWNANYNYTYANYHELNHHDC
# Outline: as §1
# ELF4 = ELF4 (Homo sapiens, UniProt Q99607 1-663); settings: protein: recombinant; tags: N-terminal GST; dsDNA, one strand shown
# Outline: as §1
# ELK4 = target: T9, ELK4 (Homo sapiens, UniProt P28324-2 1-405); settings: protein: recombinant; tags: N-terminal GST; dsDNA, one strand shown
# T9 sequence: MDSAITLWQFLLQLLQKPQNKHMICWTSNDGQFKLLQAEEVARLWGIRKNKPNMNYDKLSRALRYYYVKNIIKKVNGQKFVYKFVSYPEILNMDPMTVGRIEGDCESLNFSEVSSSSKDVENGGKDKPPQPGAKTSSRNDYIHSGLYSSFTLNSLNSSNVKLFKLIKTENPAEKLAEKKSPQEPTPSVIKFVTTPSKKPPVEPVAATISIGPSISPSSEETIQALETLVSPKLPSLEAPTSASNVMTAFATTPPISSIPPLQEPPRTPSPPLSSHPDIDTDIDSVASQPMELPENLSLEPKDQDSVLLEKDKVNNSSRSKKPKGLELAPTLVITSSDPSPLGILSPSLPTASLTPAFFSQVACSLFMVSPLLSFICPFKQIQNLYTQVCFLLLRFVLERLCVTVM
# Outline: as §1
# ETV2 = target: T10, ETV2 (Homo sapiens, UniProt O00321 1-342); settings: protein: recombinant; tags: N-terminal GST; dsDNA, one strand shown
# T10 sequence: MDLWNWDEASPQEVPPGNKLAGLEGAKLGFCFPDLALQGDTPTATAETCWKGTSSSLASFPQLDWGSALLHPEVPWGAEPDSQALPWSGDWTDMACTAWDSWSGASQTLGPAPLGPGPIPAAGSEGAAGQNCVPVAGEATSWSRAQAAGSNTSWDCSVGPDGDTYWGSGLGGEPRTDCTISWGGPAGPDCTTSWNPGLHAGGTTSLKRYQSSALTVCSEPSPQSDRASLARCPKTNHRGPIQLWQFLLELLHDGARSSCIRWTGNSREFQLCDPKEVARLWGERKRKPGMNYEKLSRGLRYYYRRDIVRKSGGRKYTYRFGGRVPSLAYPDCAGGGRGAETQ
# Outline: as §1
# ELF3 = target: T11, ELF3 (Homo sapiens, UniProt P78545 1-371); settings: protein: recombinant; tags: N-terminal GST; dsDNA, one strand shown
# T11 sequence: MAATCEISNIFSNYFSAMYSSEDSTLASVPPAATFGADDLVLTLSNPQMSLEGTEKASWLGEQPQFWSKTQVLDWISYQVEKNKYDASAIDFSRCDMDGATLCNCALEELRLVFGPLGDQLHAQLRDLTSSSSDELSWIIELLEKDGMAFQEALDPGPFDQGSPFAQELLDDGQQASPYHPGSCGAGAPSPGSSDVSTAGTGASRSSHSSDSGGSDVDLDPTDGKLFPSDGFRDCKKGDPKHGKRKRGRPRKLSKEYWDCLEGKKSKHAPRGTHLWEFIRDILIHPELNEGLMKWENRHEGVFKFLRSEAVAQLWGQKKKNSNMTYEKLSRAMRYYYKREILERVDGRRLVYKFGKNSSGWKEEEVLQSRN
# Outline: as §1
# CRX = CRX (Homo sapiens, UniProt O43186 1-299); settings: protein: recombinant; tags: N-terminal GST; dsDNA, one strand shown
# Outline: as §1
# ETV1 = ETV1 (Homo sapiens, UniProt P50549 1-477); settings: protein: recombinant; tags: N-terminal GST; dsDNA, one strand shown
# Outline: as §1
# Sequence of ETV5 (P41161 whole entry): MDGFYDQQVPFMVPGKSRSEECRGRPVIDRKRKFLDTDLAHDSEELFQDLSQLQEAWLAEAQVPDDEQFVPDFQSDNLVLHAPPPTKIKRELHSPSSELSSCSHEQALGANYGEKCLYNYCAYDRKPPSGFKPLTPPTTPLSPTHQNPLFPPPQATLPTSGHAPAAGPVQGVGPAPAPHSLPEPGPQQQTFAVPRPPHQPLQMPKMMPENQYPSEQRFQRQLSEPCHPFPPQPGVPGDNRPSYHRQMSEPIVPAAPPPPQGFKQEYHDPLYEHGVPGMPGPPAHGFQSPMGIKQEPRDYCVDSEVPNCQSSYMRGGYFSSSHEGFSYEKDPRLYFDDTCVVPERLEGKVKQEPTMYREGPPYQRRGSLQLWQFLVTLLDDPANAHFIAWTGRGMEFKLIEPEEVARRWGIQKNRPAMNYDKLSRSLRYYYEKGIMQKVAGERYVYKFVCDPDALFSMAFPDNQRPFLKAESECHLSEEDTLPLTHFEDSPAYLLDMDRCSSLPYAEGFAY
# Sequence of SPIB (Q01892 whole entry): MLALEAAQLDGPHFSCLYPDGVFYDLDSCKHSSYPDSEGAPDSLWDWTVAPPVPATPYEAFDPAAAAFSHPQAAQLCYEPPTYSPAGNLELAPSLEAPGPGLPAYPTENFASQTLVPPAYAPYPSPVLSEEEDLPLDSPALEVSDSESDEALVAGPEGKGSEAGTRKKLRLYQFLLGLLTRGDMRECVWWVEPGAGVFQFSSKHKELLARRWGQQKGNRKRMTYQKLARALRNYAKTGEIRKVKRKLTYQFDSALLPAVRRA
# Sequence of ELF1 (P32519 whole entry): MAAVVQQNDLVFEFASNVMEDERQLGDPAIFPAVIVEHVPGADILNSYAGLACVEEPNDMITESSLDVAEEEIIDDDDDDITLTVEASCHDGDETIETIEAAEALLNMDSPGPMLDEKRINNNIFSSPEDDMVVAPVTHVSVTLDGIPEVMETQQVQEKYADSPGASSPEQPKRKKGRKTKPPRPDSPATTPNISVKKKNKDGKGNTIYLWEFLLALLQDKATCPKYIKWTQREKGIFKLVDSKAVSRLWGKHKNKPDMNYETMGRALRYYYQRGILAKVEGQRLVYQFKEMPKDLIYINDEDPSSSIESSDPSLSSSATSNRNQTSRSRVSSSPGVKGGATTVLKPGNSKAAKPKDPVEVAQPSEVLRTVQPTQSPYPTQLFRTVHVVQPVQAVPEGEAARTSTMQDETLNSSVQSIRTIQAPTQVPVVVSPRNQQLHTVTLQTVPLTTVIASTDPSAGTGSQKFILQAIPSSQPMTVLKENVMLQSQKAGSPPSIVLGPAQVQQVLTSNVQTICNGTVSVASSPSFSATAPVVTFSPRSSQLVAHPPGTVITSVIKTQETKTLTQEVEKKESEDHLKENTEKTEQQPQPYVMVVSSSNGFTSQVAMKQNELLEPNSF
# Sequence of ETV1 (P50549 whole entry): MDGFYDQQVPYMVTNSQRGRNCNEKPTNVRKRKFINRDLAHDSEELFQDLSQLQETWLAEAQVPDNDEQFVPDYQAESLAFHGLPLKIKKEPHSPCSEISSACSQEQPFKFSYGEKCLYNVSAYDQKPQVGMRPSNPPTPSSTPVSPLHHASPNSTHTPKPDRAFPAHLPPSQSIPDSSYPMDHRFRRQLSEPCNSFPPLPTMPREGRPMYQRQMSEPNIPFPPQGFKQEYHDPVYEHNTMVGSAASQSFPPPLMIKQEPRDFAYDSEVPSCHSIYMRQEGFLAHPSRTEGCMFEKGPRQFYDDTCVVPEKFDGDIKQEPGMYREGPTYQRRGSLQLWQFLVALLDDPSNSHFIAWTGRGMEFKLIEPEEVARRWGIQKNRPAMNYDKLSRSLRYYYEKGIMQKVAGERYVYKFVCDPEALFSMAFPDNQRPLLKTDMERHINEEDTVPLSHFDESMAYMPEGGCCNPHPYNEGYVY
# Sequence of ELF4 (Q99607 whole entry): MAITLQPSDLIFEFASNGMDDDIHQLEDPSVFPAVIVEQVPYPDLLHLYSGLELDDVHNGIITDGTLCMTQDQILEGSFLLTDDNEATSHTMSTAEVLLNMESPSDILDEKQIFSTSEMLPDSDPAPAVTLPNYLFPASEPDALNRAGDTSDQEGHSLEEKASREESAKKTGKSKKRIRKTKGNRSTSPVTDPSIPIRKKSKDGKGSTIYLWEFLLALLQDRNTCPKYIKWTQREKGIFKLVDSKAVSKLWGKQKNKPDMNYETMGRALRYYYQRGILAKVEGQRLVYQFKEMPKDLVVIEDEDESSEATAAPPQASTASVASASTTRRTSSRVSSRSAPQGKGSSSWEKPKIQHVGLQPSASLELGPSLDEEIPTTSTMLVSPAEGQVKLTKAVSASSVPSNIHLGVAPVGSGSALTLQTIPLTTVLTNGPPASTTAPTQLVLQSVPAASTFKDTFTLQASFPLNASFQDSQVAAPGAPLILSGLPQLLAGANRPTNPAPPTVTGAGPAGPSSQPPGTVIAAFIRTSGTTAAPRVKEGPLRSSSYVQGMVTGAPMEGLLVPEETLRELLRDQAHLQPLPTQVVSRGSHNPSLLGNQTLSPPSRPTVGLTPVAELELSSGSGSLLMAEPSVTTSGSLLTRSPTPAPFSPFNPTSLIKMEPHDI
# Sequence of CRX (O43186 whole entry): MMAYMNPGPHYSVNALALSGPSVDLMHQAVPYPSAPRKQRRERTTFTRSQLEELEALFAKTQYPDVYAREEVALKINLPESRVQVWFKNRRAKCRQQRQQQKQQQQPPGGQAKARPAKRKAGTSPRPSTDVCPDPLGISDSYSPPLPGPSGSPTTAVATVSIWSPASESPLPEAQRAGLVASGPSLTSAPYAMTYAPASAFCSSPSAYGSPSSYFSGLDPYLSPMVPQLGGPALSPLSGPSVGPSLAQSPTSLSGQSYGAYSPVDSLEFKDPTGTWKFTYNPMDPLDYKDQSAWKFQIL
# Sequence of HSF1 (Q00613 whole entry): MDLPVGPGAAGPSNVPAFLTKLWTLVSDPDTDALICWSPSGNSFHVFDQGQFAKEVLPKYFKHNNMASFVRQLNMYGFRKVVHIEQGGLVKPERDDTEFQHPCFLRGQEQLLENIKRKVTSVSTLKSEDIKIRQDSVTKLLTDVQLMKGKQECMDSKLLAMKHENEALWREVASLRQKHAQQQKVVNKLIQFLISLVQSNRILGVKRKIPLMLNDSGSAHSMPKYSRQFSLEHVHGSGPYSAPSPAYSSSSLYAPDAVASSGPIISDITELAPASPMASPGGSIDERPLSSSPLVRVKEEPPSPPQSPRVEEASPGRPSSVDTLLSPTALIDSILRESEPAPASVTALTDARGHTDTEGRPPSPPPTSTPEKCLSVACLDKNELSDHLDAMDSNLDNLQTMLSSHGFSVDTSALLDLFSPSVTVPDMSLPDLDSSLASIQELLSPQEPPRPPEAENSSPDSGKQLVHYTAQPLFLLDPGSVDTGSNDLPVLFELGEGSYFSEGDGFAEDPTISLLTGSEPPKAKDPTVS
sequence,measurement,setting,value
CTGTTT,binding signal,FLI1,"1.48 fold enrichment (6-mer frequency, TF over GST control)"
same,binding signal,ELK1,"1.36 fold enrichment (6-mer frequency, TF over GST control)"
same,binding signal,GABPA,"1.41 fold enrichment (6-mer frequency, TF over GST control)"
same,binding signal,ERG,"1.4 fold enrichment (6-mer frequency, TF over GST control)"
same,binding signal,ELF1,"1.4 fold enrichment (6-mer frequency, TF over GST control)"
same,binding signal,EHF,"1.34 fold enrichment (6-mer frequency, TF over GST control)"
same,binding signal,SPI1,"1.6 fold enrichment (6-mer frequency, TF over GST control)"
same,binding signal,SPIB,"1.43 fold enrichment (6-mer frequency, TF over GST control)"
same,binding signal,ELK3,"1.34 fold enrichment (6-mer frequency, TF over GST control)"
same,binding signal,FEV,"1.41 fold enrichment (6-mer frequency, TF over GST control)"
same,binding signal,ETV5,"1.42 fold enrichment (6-mer frequency, TF over GST control)"
same,binding signal,HSF1,"1.13 fold enrichment (6-mer frequency, TF over GST control)"
same,binding signal,SPIC,"1.31 fold enrichment (6-mer frequency, TF over GST control)"
same,binding signal,ELF4,"1.38 fold enrichment (6-mer frequency, TF over GST control)"
same,binding signal,ELK4,"1.29 fold enrichment (6-mer frequency, TF over GST control)"
same,binding signal,ETV2,"1.4 fold enrichment (6-mer frequency, TF over GST control)"
same,binding signal,ELF3,"1.14 fold enrichment (6-mer frequency, TF over GST control)"
same,binding signal,CRX,"1.08 fold enrichment (6-mer frequency, TF over GST control)"
same,binding signal,ETV1,"1.5 fold enrichment (6-mer frequency, TF over GST control)"
